High-throughput results: PubChem BioAssay, National Center for Advancing Translational Sciences (NCATS)
Sm TGR inh – qHTS Assay for the Inhibitors of Schistosoma Mansoni Peroxiredoxins | purified TGR, DTNB reduction, TNB absorbance 405 nm | actives 3% (n = 360,000) | Potency, µM (titrated, usually from 114 µM), without a hit: at the highest dose activity change, negative = inhibition, hits mostly inhibitors; also: potency is read from the fitted curve at half-maximal effect; % is scaled to controls: 0 for no effect and ±100 for the full control effect; nearly all actives have a fitted effect of over 60% in size
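First, TGR (20 nM dispensed) and NADPH were mixed with compound. Second, a 15 min room-temperature incubation followed. Third, further NADPH and then DTNB were added to start the reaction. Finally, TNB absorbance was monitored kinetically.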
CHX counter – Cycloheximide Counterscreen for Small Molecule Inhibitors of Shiga Toxin. cell reporter, cycloheximide protein synthesis inhibition counterscreen. max response, %. actives 12% (n = 300,000). AID 2314, 2010; in the data active = max response mostly above about 13%, no sharp cut-off; inactive = mostly below about 14%; also: read at 38.3 µM for the half of the compounds with a filed dose; 0% is about no effect
LmPK inhibitor – qHTS Assay for Inhibitors of Leishmania Mexicana Pyruvate Kinase (LmPK); Q27686; purified LmPK, Kinase-Glo ATP luminescence, 1 h; Potency, µM (series often up to 57.5 µM), without a hit: at the top dose activity change, negative = inhibition, most hits filed as inhibitors; actives 0.37% (n = 290,000); also: potency is read from the fitted curve at half-maximal effect; % is scaled to controls: 0 for no effect and ±100 for the full control effect
Target sequence (Q27686 whole entry, looked up): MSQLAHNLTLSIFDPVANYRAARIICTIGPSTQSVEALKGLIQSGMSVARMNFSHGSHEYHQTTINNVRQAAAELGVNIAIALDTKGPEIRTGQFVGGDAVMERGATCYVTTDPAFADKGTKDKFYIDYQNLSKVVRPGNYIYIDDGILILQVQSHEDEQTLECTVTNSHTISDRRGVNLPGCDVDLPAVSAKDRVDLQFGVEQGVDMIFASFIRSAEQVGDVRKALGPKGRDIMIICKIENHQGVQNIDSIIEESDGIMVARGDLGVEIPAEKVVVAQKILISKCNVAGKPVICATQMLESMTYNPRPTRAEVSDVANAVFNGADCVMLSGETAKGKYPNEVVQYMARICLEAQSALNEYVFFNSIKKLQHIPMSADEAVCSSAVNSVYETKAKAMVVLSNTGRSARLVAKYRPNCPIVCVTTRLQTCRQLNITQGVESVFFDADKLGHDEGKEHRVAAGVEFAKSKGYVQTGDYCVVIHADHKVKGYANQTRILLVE
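Purified LmPK (0.1 nM) with 0.5 mM PEP and 0.1 mM ADP in imidazole buffer pH 7.2 with MgCl2/KCl, 1 h at room temperature. ATP formed was read by luciferase luminescence and normalized to no-enzyme and uninhibited controls.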
Shiga inhibitor – A qHTS for Small Molecule Inhibitors of Shiga Toxin; Vero cells, Shiga toxin protein synthesis inhibition reporter; inhibition, % at 38.7 µM; actives 9.2% (n = 290,000); in the data active = inhibition mostly above about 28%, no sharp cut-off; inactive = mostly below about 43%; also: 0% is about no effect
Tb PYK inh – qHTS of Trypanosoma Brucei Inhibitors; pyruvate kinase (Trypanosoma brucei), Q57TT1; Potency, µM (doses to about 76.8 µM), inactives show top-dose activity, negative = inhibition, most hits filed as inhibitors; TbPYK enzyme, Kinase-Glo Plus ATP luminescence, 45 min; actives 0.12% (n = 410,000); also: potency is read from the fitted curve at half-maximal effect; % is scaled to controls: 0 for no effect and ±100 for the full control effect; nearly all actives have a fitted effect of over 50% in size
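Assay buffer: 50 mM TEA pH 7.2, 100 mM KCl, 10 mM MgCl2, 0.05% BSA, 0.01% Tween-20. Pyruvate kinase from T. brucei plus substrate met compound, then ADP (130 uM final). Luminescence was read post 45 min RT.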
FBPA Giardia inh – qHTS Assay for Inhibitors of Fructose-1,6-bisphosphate Aldolase from Giardia Lamblia; A8B2U2; purified Giardia FBPA; Potency, µM (highest dose often 59.6 µM), for inactives: at the top dose activity, negative = inhibition, most hits filed as inhibitors; actives 0.71% (n = 290,000); AID 2451, 2010; also: potency is read from the fitted curve at half-maximal effect; % is scaled to controls: 0 for no effect and ±100 for the full control effect; nearly all actives have a fitted effect of over 55% in size
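40 nM FBPA preincubated 10 min at RT with compound (up to 57.5 uM final), then substrate plus GAPDH/TPI/NAD/arsenate coupling and diaphorase/resazurin added. Fluorescence read after 20 min at RT, 525/598 nm.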
* marks the source's active call; other numbers are inactive results; u = inconclusive; x = no result shown; [ ] = another dose, or the depositor's remark. This excerpt belongs to a sample that is enriched for hits. Unless noted, calls follow the shape of the dose curve; as a rule, active = well fitted curve in the direction sought with a large enough effect; inconclusive = small, poorly fitted or top-dose-only effect, or another doubt; inactive = no such curve, though single readings can be large; an effect the other way counts as inactive or inconclusive.

SMILES	Sm TGR inh	CHX counter	LmPK inhibitor	Shiga inhibitor	Tb PYK inh	FBPA Giardia inh
CCCSc1nc(N)c2c3c(sc2n1)CN(C)CC3	-21.9%	16.1	0.7%	34.7	-4.4%	-5.2%
COc1cccc(S(=O)(=O)NCc2ccc(C(=O)NCc3ccco3)cc2)c1	28.2µM*	-1.4	0.1%	-4.7	-12.3%	3.1%
N#CC(=C1C=CC(=NO)C(Cl)=C1)c1ccccc1	x	x	x	x	-2.0%	x
O=C(O)c1ccccc1C(=O)NNc1ccc(Cl)cc1	-32.7%	11.4*	-1.0%	49.2*	2.2%	0.4%
O=C(NNC(=O)c1ccccc1Cl)c1ccc(-n2cncn2)c([N+](=O)[O-])c1	-28.7%	x	x	x	0.0%	x
C/C(=N\NC(=O)c1ccc(C(=O)N/N=C(\C)c2ccco2)o1)c1ccco1	12.2%	1.7	-3.0%	-2.8	-8.5%	-7.2%
CC(=O)C1=C(c2cccc([N+](=O)[O-])c2)N(C(C)=O)n2c(C)nnc2S1	22.4µM*	17.6*	-24.9%	12.4	-2.1%	1.1%
CC1CCCN(c2ncnc3c2cnn3-c2ccc(F)cc2)C1 (configuration not stated)	2.4%	x	x	x	1.5%	x
CC(C)C(=O)NCC(c1ccc2c(c1)OCO2)N1CCN(c2ccccc2)CC1 (configuration not stated)	2.1%	x	x	x	1.1%	x
O=C(COc1ccc(Cl)cc1Cl)NC(=S)Nc1ccc(CN2CCOCC2)cc1	-29.6%	1.0	2.7%	6.6	-8.0%	-24.0%
Cc1cc(Cl)ccc1OCC(=O)Nc1ccccc1NS(=O)(=O)c1cccs1	0.6%	23.5*	6.7%	23.0	0.7%	-0.6%
Cc1ccc(-n2ncc3c(N4CCCC(C)C4)ncnc32)c(C)c1 (configuration not stated)	-1.3%	64.9*	1.7%	82.6*	0.4%	-2.1%
Cc1ccccc1N=C1NC(=O)/C(=C/c2cccn2C)S1	-20.6%	13.3*	-3.2%	16.6	0.7%	-1.2%
O=C(NCc1ccccn1)c1ccc(N2CCCC2=O)cc1	0.8%	23.5*	3.4%	26.6	1.8%	8.3%
COc1ccc(S(=O)(=O)NNC(=O)Nc2ccc(C)cc2C)c(OC)c1	1.2%	-1.0	-0.8%	-8.9	-7.7%	-2.1%
COc1ccc(C(=O)NCc2nnc(SCC(=O)NCc3ccco3)o2)cc1	-27.3%	-1.5	-1.9%	-10.7	0.0%	0.9%
CCN(CC)CCCN1C(=O)C(O)=C(C(=O)c2cc3ccccc3o2)C1c1ccccn1 (configuration not stated)	1.2%[11.4 µM]	0.7	13.8%	-17.3	1.6%	6.8%
O=C(CSc1ncnc2nc[nH]c12)c1ccccc1	-0.6%	35.3*	-21.6%	99.6*	-19.6%	-2.5%
COC(=O)CN1C(=O)[C@H]2[C@@H](c3ccc(C)o3)N3C(=O)CN(CC4CC4)C(=O)[C@@]3(C)[C@H]2C1=O	15.8µM*	-3.4	3.6%	15.5	-26.0%	8.5%
O=C(Nc1ccccc1Cl)c1ccc(Cl)cc1Cl	-0.4%	53.7*	-14.9%	54.1*	-3.8%	-1.3%
O=C(N/N=C/c1cccs1)C(=O)N1CCCC1	x	28.0*	-4.2%	48.1	2.1%	0.1%
COc1cc(OC)c(NC(=O)Nc2cc(C)on2)cc1Cl	x	14.8	x	-5.4	x	0.6%
Cc1ccc2nc(N3CCN(c4cccc(Cl)c4)CC3)c(-n3nc(C)cc3C)nc2c1	3.1%	x	x	x	4.3%	x
O=C(CSc1ncnc2c1cnn2-c1ccccc1)NC1CCCC1	-6.2%	x	x	x	-16.0%	x
CC(C)Sc1nnc([C@@H](N)Cc2ccccc2)o1	-4.2%	42.6*	6.5%	35.5	-2.3%	13.7%
SMILES	Sm TGR inh	CHX counter	LmPK inhibitor	Shiga inhibitor	Tb PYK inh	FBPA Giardia inh
Cc1ccc(-c2nc3ccccc3[nH]2)cc1NC(=O)c1ccc2c(c1)OCO2	15.7%	13.8*	3.3%	91.4	-1.6%	0.8%
O=C(CCc1nnc(Cc2ccc3c(c2)OCO3)o1)NC(c1ccccn1)C(F)(F)F (configuration not stated)	31.6µM*	-2.3	9.4%	28.2	-9.6%	1.8%
CCOc1ccc(NC(=O)c2ccc(NC(=O)COC(=O)Cc3ccccc3)cc2)cc1	2.3%	40.0*	-3.2%	49.6*	-7.7%	-0.1%
O=C(O)c1c(Cl)c(Cl)c(Cl)c(Cl)c1-c1c2cc(I)c(=O)c(I)c-2oc2c(I)c(O)c(I)cc12	x	-6.9	x	-9.4	u	-15.5%
Cc1ccccc1NC(=O)c1sc2nc3c(cc2c1N)CCCC3	0.2%	x	x	x	1.7%	x
CC(=O)c1ccc(-c2ccccc2)cc1	-6.8%	57.8*	-5.1%	41.8*	-3.5%	7.6%
